This is one part of the list. Unmarked numbers belong to inactive results. The source made the active and inactive calls. Rule as the data show it: active = IC50 below about 20 µM; inactive = the rest.
Experiment: blockers of mitochondrial swelling via MPTP – biochemical, absorbance, uHTS hits, dose response (AID 651561)
Conditions: isolated mitochondria swelling

Q: Which IC50 does the source give for CCCC[C@@H]1CN=C(N)N1CCc1cc(C(F)(F)F)cc(C(F)(F)F)c1 here?
A: 6.67 µM (active)

Q: Which IC50 does the source give for CCCCc1nc(NCCN)c(C#N)c2c1CSC(C)(C)C2 here?
A: 13.3 µM (active)

Q: Which IC50 does the source give for Cc1ccc(-c2noc(CCC(=O)Nc3ccccc3N3CCN(C)CC3)n2)cc1 here?
A: 18.8 µM (active)

Q: Which IC50 does the source give for Cc1ccc2c(c1)C1CN(C)CCC1N2S(=O)(=O)c1ccc(Oc2ccc([N+](=O)[O-])cc2)cc1 (stereo not given) here?
A: 17.5 µM (active)

Q: Which IC50 does the source give for N=c1n(Cc2ccc(Cl)cc2)c2ccccc2n1CC(O)c1ccco1 (stereo not given) here?
A: 5.87 µM (active)

Q: Which IC50 does the source give for O=C(NC1CCN(Cc2ccccc2)CC1)c1cc(Br)c(Br)[nH]1 here?
A: > 100 µM

Q: For O=C(Nc1cccc(C(F)(F)F)c1)c1ccc(N2CCNCC2)c([N+](=O)[O-])c1, which IC50 is on record?
A: 8.28 µM (active)

Q: For COc1ccc2sc(N(CCCN(C)C)C(=O)c3ccc(S(=O)(=O)N(C)C4CCCCC4)cc3)nc2c1, which IC50 is on record?
A: 7.47 µM (active)

Q: Which IC50 does the source give for Fc1ccc(N2N=C(c3cccs3)CC2c2ccco2)c(F)c1 (stereo not given) here?
A: 51.9 µM

Q: For CCCCOc1ccc(CSC(=N)N)cc1[N+](=O)[O-], which IC50 is on record?
A: 6.05 µM (active)

Q: With CCNCCC(=O)N1c2ccccc2Sc2ccc(NC(=O)OCC)cc21 as the molecule, how does the IC50 read?
A: 32.7 µM

Q: For CCOC(=O)c1c(NC(=O)CSc2cn(CC)c3ccccc23)sc2c1CCC2, which IC50 is on record?
A: > 100 µM

Q: With CCCC(C(=O)OCCN(CC)CC)(c1ccccc1)c1ccccc1 as the molecule, how does the IC50 read?
A: 12.5 µM (active)

Q: Which IC50 does the source give for CN(C)Cc1ccccc1C1(O)c2ccccc2CSc2ccccc21 (stereo not given) here?
A: 13.4 µM (active)

Q: For COc1ccc(/C=C(/CC(=O)Nc2ccc(C)cc2)c2nc3ccccc3s2)cc1, which IC50 is on record?
A: 45.4 µM
